# From PubChem BioAssay AID651658 (Broad Institute, 2012)
# Values joined by “and” are separate entries in the source; they are usually repeats but may differ in a detail not shown here. Equal entries are not always repeated. Among all 340,000 compounds or so, about 5,100 (1.5%) were called active. For the sample, actives were picked, then their nearest neighbours and some compounds at random. A number with no mark means an inactive call.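 How the source made its calls: active means mean Tm shift, scaled 0 neutral to 100 positive control, at about 1.3% or above, every replicate too (limit read from the data); inconclusive means no clear call, values can overlap the other calls; inactive means the rest.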
# Target: Fibroblast growth factor 22 (Homo sapiens) (UniProt Q9HCT0)
# Sequence (Q9HCT0 whole entry, looked up): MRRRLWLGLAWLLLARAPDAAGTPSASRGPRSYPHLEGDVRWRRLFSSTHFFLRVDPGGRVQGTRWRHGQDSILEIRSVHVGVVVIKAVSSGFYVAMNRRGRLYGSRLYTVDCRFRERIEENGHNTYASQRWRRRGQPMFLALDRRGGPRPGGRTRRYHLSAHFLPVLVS
# Experiment: binders of human FGF22 protein, primary screen, FGF22 synaptogenesis inhibitor project, biophysical, thermal shift, single point (AID 651658)
# Details: recombinant FGF22 thermal shift, SYPRO orange fluorescence; at 9.99 µM; stronger effect = higher value; percent of sucrose octasulfate shift, DMSO zero
row,SMILES,"activity (Tm shift, normalised)"
1,CC(=NNC(=O)c1ccc2nc[nH]c2c1)c1ccc(Br)cc1,0.573%
2,COCCN(Cc1nc(-c2ccc(C(F)(F)F)cc2)no1)C(C)C,0.251%
3,C[C@H]1CN([C@@H](C)CO)S(=O)(=O)c2ccc(C3=CCCC3)cc2O[C@H]1CN(C)C(=O)Nc1ccc2c(c1)OCO2,1.26% (active)
4,c1ccc2cc3[nH]c(CN4CCCCC4)nc3cc2c1,-0.01%
5,O=[N+]([O-])c1ccc(NCCCO)c(C(F)(F)F)c1,0.215%
6,O=C(C[C@H]1CC[C@H]2[C@@H](COC[C@@H](O)CN2S(=O)(=O)c2cccc(Cl)c2)O1)NC1CCCC1,-0.093%
7,Cc1ccc(-c2ccc3c(c2)O[C@H](CN(C)C(=O)CC2CC2)[C@@H](C)CN([C@H](C)CO)S3(=O)=O)cc1,-0.566%
8,CCOc1cc(NC(=O)Nc2ccccc2)c(OCC)cc1NC(=O)CC,-0.075%
9,COc1ccc(S(=O)(=O)N(C)C[C@@H]2OCCCC[C@H](C)Oc3ccc(NC(=O)NC(C)C)cc3C(=O)N([C@@H](C)CO)C[C@@H]2C)cc1,-0.199%
10,Cc1ccccc1NC(=O)NC1(C(=O)N2CCCC2)CCCCC1,43.5% (active)
11,COC(=O)C1=C(N)Oc2c(oc(CO)cc2=O)C1c1c(F)cccc1Cl (stereo not drawn),43.6% (active)
12,CN(C)CC(=O)N1[C@@H](CO)[C@H](c2ccccc2)C12CN(C(=O)c1cccc(F)c1)C2,0.354%
13,O=S(=O)(c1ccccc1)c1nc(-c2ccccc2F)oc1NCc1cccnc1,44.2% (active)
14,COc1cccc(C(=O)n2ccc(-c3cccs3)n2)c1,-0.099%
15,COc1ccc(NC(=O)N[C@@H]2CC[C@H](CC(=O)NC3CCC3)O[C@H]2CO)cc1,-0.109%
16,CCS(=O)(=O)NCC[C@H]1CC[C@@H](NC(=O)Nc2cc(Cl)cc(Cl)c2)[C@@H](CO)O1,0.003%
17,C[C@]12CCC(=O)C=C1C=CC1C2CC[C@@]2(C)C1CC[C@@]21CCC(=O)O1 (stereo partly drawn),43.7% (active)
18,C=CCc1ccc(OCC(O)CN2CCN(Cc3ccccc3)CC2)c(OC)c1 (stereo not drawn),43.3% (active)
19,CCCNC(=O)N(C)C[C@@H]1Oc2ncc(-c3cccc(C#N)c3)cc2C(=O)N([C@@H](C)CO)C[C@H]1C,0.077%
20,O=C(C[C@H]1C=C[C@H](NC(=O)CC2CC2)[C@H](CO)O1)NCc1ccc(Cl)cc1,-0.113%
21,C[C@H](CO)N1C[C@H](C)[C@@H](CN(C)C(=O)c2cnccn2)Oc2ncc(-c3ccccc3F)cc2C1=O,-0.163%

row,SMILES,"activity (Tm shift, normalised)"
1,COc1ccc(NC(=O)CCNC(=O)Cn2cnc3sc4c(c3c2=O)CCCC4)cc1OC,0.026%
2,C[C@H]1CN([C@@H](C)CO)S(=O)(=O)c2ccc(-c3cccnc3)cc2O[C@H]1CN(C)C(=O)C1CCCCC1,0.041%
3,O=C(Nc1ccccc1F)N[C@H]1C=C[C@H](CC(=O)N2CCCCC2)O[C@H]1CO,0.391%
4,COc1ccc(-c2ccc([C@H]3[C@H]4CN(C(=O)c5ccc6c(c5)OCO6)CCCCN4[C@H]3CO)cc2)cc1,1.83% (active)
5,CO[C@@H]1CN(C)C(=O)c2cc(NC(=O)C3CC3)ccc2OC[C@@H](C)N(Cc2nccs2)C[C@@H]1C,0.295%
6,CC(C)Cn1c(N2CCN(C(=O)/C=C/c3ccccc3)CC2)nc2ccccc21,-0.183%
7,CN(C)C(=O)C[C@H]1CC[C@@H](NC(=O)C2CC2)[C@@H](CO)O1,-0.057%
8,C[C@@H]1CCCCO[C@H](CN(C)Cc2ccc3c(c2)OCO3)[C@H](C)CN([C@@H](C)CO)C(=O)c2cc(NS(=O)(=O)c3cccs3)ccc2O1,-0.357% and -0.044%
9,Clc1ccc(-c2cccc3nccn23)cc1,0.174%
10,CCCC(=O)Nc1ccc2c(c1)C(=O)N(C)C[C@H](OC)[C@H](C)CN(C(=O)c1ccccn1)[C@H](C)CO2,-0.212%
11,CCC(=O)Nc1ccc(C(=O)N2CCN(C(=O)c3ccco3)CC2)cc1,44.4% (active)
12,COc1ccc2c3c([nH]c2c1)[C@H](CO)N(C(C)=O)CC31CN(S(=O)(=O)c2cccs2)C1,-10.2%
13,O=C(N[C@@H]1C=C[C@H](CC(=O)N2CCCCC2)O[C@H]1CO)c1cccc(F)c1,2.12% (active)
14,COC(=O)C1=C(C)N(C)C(=S)NC1c1ccccc1 (stereo not drawn),0.104%
15,COc1cccc(/C=N/Nc2ccc(S(=O)(=O)Nc3ccccc3C(=O)O)cc2[N+](=O)[O-])c1O,0.209%
16,COc1ccccc1NC(=O)CSc1nnc(CNC(=O)c2ccccc2F)o1,0.09%
17,CN(Cc1ccccc1)S(=O)(=O)c1nnc(NC(=O)c2ccccc2F)s1,-0.151%
18,COc1ccc(N2CCN(C(=O)COC(=O)c3cccc(S(=O)(=O)Nc4ccccc4OC)c3)CC2)cc1,-0.159%
19,Cn1cc(C(=O)c2ccc(Cl)cc2Cl)cc1C(=O)NN,-0.308%
20,C/C=C/c1ccc2c(c1)O[C@H](CN(C)C(=O)Cc1ccncc1)[C@@H](C)CN([C@@H](C)CO)S2(=O)=O,-0.034%
21,C[C@@H](O)C#Cc1ccc([C@H]2[C@H](CO)N3CCCCN(C(=O)c4ccc(F)cc4)C[C@@H]23)cc1,0.261%

row,SMILES,"activity (Tm shift, normalised)"
1,O=C(O)CCCCCCC(=O)NOCc1ccccc1,-0.15%
2,Cc1cc(C)n(S(=O)(=O)c2cccc([N+](=O)[O-])c2)n1,-0.005%
3,CC1CN(C(=S)Nc2ccc(Br)cc2Cl)CC(C)O1 (stereo not drawn),0.064%
4,COc1ccc2c3c([nH]c2c1)[C@H](CO)N(C(=O)c1ccccc1)CC31CCN(S(=O)(=O)c2cccs2)CC1,-0.133%
5,COCC(=O)N1CCCCN2[C@H](CO)[C@H](c3ccc(C#Cc4ccc(OC)cc4)cc3)[C@H]2C1,0.2%
6,CC(=O)C12CC(C)=C(C)CC1CC1C3CCC4=CC(=O)CCC4(C)C3CCC12C (stereo not drawn),-0.095%
7,C[C@H](CO)N1C[C@H](C)[C@H](CN(C)C(=O)Nc2ccc(F)cc2)Oc2ncc(-c3cc4ccccc4o3)cc2C1=O,-0.101%
8,COc1ccc(Cc2nnc(SCC(=O)c3cccc([N+](=O)[O-])c3)n2C)cc1,0.217%
9,CCCNC(=O)Nc1ccc2c(c1)C(=O)N(C)C[C@H](OC)[C@@H](C)CN(C)[C@@H](C)CO2,-0.468%
10,CCN(C(=O)CSc1nc2ccccc2n1CC)C1CCS(=O)(=O)C1 (stereo not drawn),0.234%
11,O=C(O)CCC(=O)N(Cc1ccccc1)Cc1ccccc1,-0.007%
12,COc1cccc(CN2CCNC(=O)C2CC(=O)N(C)CCc2ccccn2)c1 (stereo not drawn),43% (active)
13,O=C(NCC1CC1)[C@H]1[C@H](CO)[C@H]2Cn3c(ccc(/C=C/c4ccccc4)c3=O)[C@@H]1N2C(=O)C1CCC1,0.006%
14,CN1C[C@H](O)COC[C@H]2O[C@H](CC(=O)NC3CCC3)CC[C@@H]21,0.225%
15,CCC(=O)Nc1ccc2c(c1)C(=O)N(C)[C@@H]1CC[C@@H](CC(=O)NCc3ccccc3Cl)O[C@H]1CO2,-0.111%
16,O=C(Nc1ccccc1C(=O)Nc1ccncc1)c1ccc([N+](=O)[O-])cc1,-0.016%
17,O=C(Cc1ccncc1)NCC[C@H]1CC[C@@H](NC(=O)Nc2ccc(Cl)cc2)[C@@H](CO)O1,-0.005%
18,CCC(=O)N1[C@@H](CO)[C@@H]2c3ccccc3N(C(=O)c3cnccn3)C[C@@H]21,-0.28%
19,C[C@@H](NC(=O)C[C@H]1CC[C@@H](NC(=O)Cc2ccccn2)[C@@H](CO)O1)c1ccccc1,-0.123%
20,O=C(CN(CC1CCCO1)C(=O)CNS(=O)(=O)c1ccc(Cl)cc1)NCc1ccccc1 (stereo not drawn),-0.087%
21,S=c1[nH]nc(COc2ccccc2)n1-c1ccccc1,43.8% (active)
